Screening results from PubChem.
Many of the other results were omitted from the sample, so hits are more common in it than they were.
Dicer inh = inhibitors of Dicer pre-microRNA processing, primary screen, biochemical, cat-ELCCA, chemiluminescence; z-score at 25 µM; Endoribonuclease Dicer (Homo sapiens), Q9UPY3; cat-ELCCA pre-miR-21 Dicer processing; stronger effect = higher value; 47,000 compounds, 6% hits; AID 1347074, 2019; in the data active means z-score above about 3, passing the limit was not always enough;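 further: plate controls were vehicle for no effect and no enzyme for full effect; higher signal means more uncleaved substrate so more Dicer inhibition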
An asterisk follows results filed as active.

SMILES	Dicer inh
Cn1c(-c2ccccc2)cnc1NCc1cccc(Br)c1	4.44*
N#C/C(C(N)=O)=C1/SC=C(c2ccc(Br)cc2)N1Cc1ccccc1	-0.03
CSc1nc(-c2ccccc2)nc(Nc2ccc(C(F)(F)F)cc2)c1C#N	-0.46
CN(C)CC(=O)Nc1nc(-c2ccc(Cl)cc2)cs1	-1.17
Cn1c(SCC(=O)Nc2cccc(C(F)(F)F)c2)nnc1-c1cncc(C#Cc2ccccc2)c1	0.25
CCCOc1ccc(C2c3c(oc4ccccc4c3=O)C(=O)N2c2ccccn2)cc1OCC (centres undefined)	4.4*
COc1ccc(Br)cc1C1C(C#N)=C(N)Oc2cc(O)ccc21 (centres undefined)	0.58
COc1cc(C=Nc2ccc(N3N=C(C)CC3=O)cc2)ccc1O	-6.61
O=C(c1cccs1)N1CCCCC1c1ccccn1 (centres undefined)	-1.21
CN(C)S(=O)(=O)Nc1cccc(C(F)(F)F)c1	0.83
Clc1ccc(-c2nnc3sc(-c4cccs4)nn23)cc1	0.22
COc1ccc(OC)c(CN2CCN(C3CCCCC3)CC2)c1	3.13*
S=c1scc(-c2ccc(Cl)c(Cl)c2)n1Nc1ccccc1	-0.84
Cn1c2c(c(=O)[nH]c1=O)C(c1ccc(-c3ccccc3)cc1)C1=C(N2)c2ccccc2C1=O (centres undefined)	4.59*
N#C/C(=C\c1c(F)cccc1Cl)C(=O)Nc1ccc(F)c(Cl)c1	-0.34
Cc1c([N+](=O)[O-])c(/C=C/N(C)C)nn1C	1.33
C=CCn1c(SCC(N)=O)nc2c(c1=O)C1(CCCCC1)Cc1ccccc1-2	0.59
CCOc1cccc(C2c3c(oc4ccccc4c3=O)C(=O)N2c2ccc(C)cn2)c1 (centres undefined)	-0.32
CC1(O)CC(c2ccccc2)SC(c2ccccc2)C1 (centres undefined)	0.18
CCCN(c1nc(C)cc(OC)n1)S(=O)(=O)c1ccccc1Cl	6.06*
CCNc1nc(C(=O)O)nc(N2CCOCC2)n1	2.76
COc1ccc(CN2CCC(N3CCCCC3)CC2)cc1Br	3.74*
CCCN1C(=O)C(O)(CC(=O)c2ccco2)c2ccccc21 (centres undefined)	0.02
CSCCC1Oc2ccc(Br)cc2C2CC(c3ccccc3O)=NN12 (centres undefined)	11.3*
Cc1nn(S(=O)(=O)c2ccc(Cl)cc2)cc1-c1nsc(Nc2ccccc2)n1	-0.14
SMILES	Dicer inh
O=C(NC(=O)c1ccc(C(F)(F)F)cc1)NN1CCCCCC1	-2.49
O=c1cc(-c2ccc(Cl)cc2)[nH]n1-c1nc2ccccc2[nH]1	-0.31
CC(C(=O)NNC(=O)C(C)(C)C)n1nnc(-c2cc(C(F)(F)F)cc(C(F)(F)F)c2)n1 (centres undefined)	3.75*
COc1cc(C2C(C(=O)OCC3CCCO3)=C(C)NC3=C2C(=O)CC(c2cccs2)C3)ccc1O (centres undefined)	1.95
COCCCN=C1NC(=O)C(CC(=O)Nc2cc(Cl)ccc2Cl)S1 (centres undefined)	2.02
Cn1c(CNC(=O)OC(C)(C)C)nnc1SCC(=O)NCc1ccccc1	0.45
COc1ccc(-n2sc3c(c2=S)-c2ccccc2NC3(C)C)cc1OC	2.01
COc1ccc(/C=N/Nc2ncnc3sc4c(c23)CCCC4)cc1	6.47
O=C1c2ccncc2C(=O)N1c1ccc(F)cc1F	-1.58
O=C1NC(c2ccc(Cl)c(Cl)c2)Nc2ccccc21 (centres undefined)	-1.19
Cc1cc2n(n1)C(c1cccc(O)c1)Nc1ccccc1-2 (centres undefined)	0.25
Cn1c(=O)c2c(c3ccccc31)OC(=O)CC2c1ccsc1 (centres undefined)	-0.27
COc1ccc(C2=Nn3c(COc4cc(C)ccc4Cl)nnc3SC2)cc1	-1.7
O=C1c2cccc3cccc(c23)C(=O)N1CCCNCCO	2.6
COc1ccc(NC(=O)CC2(CC(=O)O)CCCC2)c(N2CCOCC2)n1	1.22
CCSc1nnc2nc3c4ccccc4c4ccccc4c3nn12	1.26
COc1ccc(OC)c(CN2CCN(C3CCC(C)CC3)CC2)c1 (centres undefined)	5.83
CC(C)(C)c1ccc(C(=O)O)cc1[N+](=O)[O-]	0.74
Cc1nc2cc(S(=O)(=O)Nc3ccccc3)ccc2n1-c1ccccc1	0.07
O=C(CN1C(=O)C2CCCCC2C1=O)N1CCN(c2ccc(F)cc2)CC1 (centres undefined)	6.52*
OC1(c2ccc(Cl)cc2)CSc2nc3cc(C(F)(F)F)ccc3n21 (centres undefined)	0.2
CCCC(=O)N(c1ccc2oc(=O)sc2c1)S(=O)(=O)c1ccc(C(=O)O)cc1	-0.07
CS(=O)(=O)Cc1cc(Cl)cc2c1OCOC2	73
CC(=O)Nc1nc2ccc(NC(=O)c3c([N+](=O)[O-])cnn3C)cc2s1	1.08
CCOC(=O)c1cnc(SCC(=O)c2ccc(-c3ccccc3)cc2)nc1N	1.33
SMILES	Dicer inh
Cc1ccc(C)c(Oc2coc3cc(OC(=O)c4ccco4)ccc3c2=O)c1	0.42
CC1=C(C)CC2C(=O)N(c3ccccc3F)C(=O)C2C1 (centres undefined)	4.94*
COc1ccc2c(ccc(/C=C3\Sc4ccccc4N3C)[n+]2C)c1	-0.9
Cc1c2c(=O)n(-c3ccccc3)[nH]c2cc(=O)n1Cc1cccnc1	0.96
Cc1ccc2ccc(C(Nc3cccc(Cl)c3)c3ccccn3)c(O)c2n1 (centres undefined)	-2.08
O=C(Nc1ccccc1F)c1ccc([N+](=O)[O-])o1	-0.41
Cc1ccc(-c2nnc(SCC(=O)O)o2)cc1	0.56
Cc1ccc(C(=O)O)cc1N1C(=O)CCC1=O	4.74*
COc1ccc(Br)cc1C1Nc2ccc(C)cc2-c2cc(C)nn21 (centres undefined)	3.45*
O=C(O)CSCC(=O)Nc1ccc(C(F)(F)F)cn1	-1.22
COc1ccc(C2Oc3ccccc3C3CC(c4ccccc4O)=NN32)cc1O (centres undefined)	1.63
Cc1nn(C)c(C)c1Cc1c(F)cccc1Cl	-0.37
COc1ccc(CC2CCC(=NO)CC2)cc1 (centres undefined)	2.91
CCOC(=O)CCc1c(C)nc2c(-c3ccc(F)cc3)c(C)[nH]n2c1=O	0.13
COc1cccc(C2C(C(=O)OCC3CCCO3)=C(C)NC3=C2C(=O)CC(C)(C)C3)c1OC (centres undefined)	5.43*
O=[N+]([O-])c1ccsc1NCc1ccccc1	-1.12
CC1=C(C(=O)OCC(C)C)C(c2ccc(N(C)C)cc2)C2=C(CC(c3ccccc3)CC2=O)N1 (centres undefined)	3.62*
O=C(O)CCSC(CC(=O)c1ccc(Cl)cc1)c1ccccc1 (centres undefined)	-0.31
O=c1[nH]c2ccc(Nc3nc4ccccc4nc3NS(=O)(=O)c3ccc(Cl)cc3)cc2[nH]1	2.37
CCc1ccc(C2CC(=O)NC(SCC(=O)OC)=C2C#N)cc1 (centres undefined)	0.55
COc1cccc2c1OC(C(C)C)N1N=C(c3cc(Cl)ccc3O)CC21 (centres undefined)	1.11
COC(=O)c1c(NC(=O)c2ccccc2C(=O)O)sc2c1CCC2	3.06*
NC(=O)Cn1nc2sc3ccccc3n2c(=O)c1=O	-1.26
O=C1CSC(=Nc2cc(Cl)cc(Cl)c2)N1c1cc(Cl)cc(Cl)c1	-0.51
Clc1cc2c(cc1CSc1ncnc3nc[nH]c13)OCO2	0.51
SMILES	Dicer inh
COc1ccc(-c2noc(COc3ccc(C(C)C)cc3)n2)cc1	-0.71
Cc1nn(C(=O)C2CC2)c(C)c1Sc1ccc(C(F)(F)F)cn1	-1.9
CCCCS(=O)c1sc(C(=O)OCC)c2c1C(=O)CCC2 (centres undefined)	-0.86
O=C1N=C(N2CCOCC2)S/C1=C(/C=C(\CC(=O)c1ccccc1)c1ccccc1)c1ccccc1	-1.58
COc1ccc(Oc2coc3cc(OC(=O)c4ccc(Br)cc4)ccc3c2=O)cc1	5.41*
CC1(C)CC(=O)C2=C(C1)Nc1ncnn1C2c1ccc(Cl)cc1 (centres undefined)	3.17*
C=CCn1c(=S)sc2c(=O)n(/N=C/c3ccc(Cl)cc3Cl)c(C)nc21	-1.78
O=c1c2ccccc2nc(/C=C/c2ccc(O)cc2)n1Cc1ccccc1	-1.19
CCOC(=O)c1c(NC(=O)Nc2ccc(Cl)c(Cl)c2)sc2c1C(C(=O)OCC)CC2 (centres undefined)	-2.59
CCCCSC1=C(C#N)C(=O)NC(c2ccc(O)cc2)S1 (centres undefined)	-0.9
Cc1nc(COc2ccc(C(C)(C)C)cc2)sc1C(=O)NNC(=O)c1ccc(Cl)cc1Cl	1.23
Cc1nc2sc3c(NCCC(C)C)ncnc3c2c2c1COC(C)(C)C2	0.04
NS(=O)(=O)c1ccc(CNC2CC(=O)N(c3ccc(Br)cc3)C2=O)cc1 (centres undefined)	22
CCOc1cc(C2C3=C(CCCC3=O)NC3=C2C(=O)CCC3)ccc1O	-1.34
C=C(C)Cc1c(C)nc(SCC(=O)c2ccc(Cl)cc2)[nH]c1=O	1.18
COc1cc(OC)cc(C(C)(C)OC(=O)NCCC(=O)O)c1	-1
